Among the data in the supplement of paper PMC9492666 are relative cell viability values, retold here.

One assay relates to HCC1937. As to the kind of experiment: relative cell viability, compound alone, vs DMSO (fraction of DMSO control); higher = less growth inhibition. To be noted: 72 h.
Another assay relates to MDA-MB-231. Described as above. To be noted: 72 h.

Molecules are shown by their SMILES. Structures can show the parent of a compound that is named as a salt.
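Further: viability read out with the CCK-8 kit in 96-well plates, screening a set of 303 compounds acting on lipid metabolism targets.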

As for `O=c1cc(-c2ccc(O)c(-c3c(O)cc(O)c4c(=O)cc(-c5ccc(O)cc5)oc34)c2)oc2cc(O)cc(O)c12` [Amentoflavone], the results for the relative cell viability with HCC1937 and with MDA-MB-231 were 0.782 and 0.812, respectively.
On the same counts, the results for `O=P(O)(O)OC(CO)CO` [β-Glycerol phosphate disodium salt pentahydrate] are 0.636 and 0.874.
Regarding `CC[C@H](C)C(=O)O[C@H]1C[C@@H](C)C=C2C=C[C@H](C)[C@H](CC[C@@H]3C[C@@H](O)CC(=O)O3)[C@H]21` [Lovastatin], the relative cell viability with HCC1937 worked out at 1.13; with MDA-MB-231 it was 0.657.
Taken in the same sequence, the figures for `COC(=O)N(CC(=O)O)Cc1cccc(OCc2nc(-c3ccc(Cl)cc3)oc2C)c1` were 1.08 and 0.834.
Taken in the same sequence, the figures for `O=C1C(SCCO)=C(SCCO)C(=O)c2ccccc21` were 0.777 and 0.875.
Taken in the same sequence, the figures for `COc1cc(N2CCN(C)CC2)ccc1Nc1ncc2c(n1)N(C1CCC1)C(=O)N(c1c(C)cccc1C)C2` were 0.817 and 0.767.
On to `CC(=O)O[C@H](CC=C(C)C)C1=CC(=O)c2c(O)ccc(O)c2C1=O` [Acetyl shikonin], for which the relative cell viability in the assay with HCC1937 amounted to 1.08; in the assay on MDA-MB-231, 1.06.
On the same counts, the results for `O=C(O)c1cccnc1Nc1cccc(C(F)(F)F)c1` [Niflumic acid] are 1.09 and 0.89.
As for `CCOc1cc(CC(=O)N[C@@H](CC(C)C)c2ccccc2N2CCCCC2)ccc1C(=O)O` [Repaglinide], the relative cell viability with HCC1937 turned out to be 1.02; with MDA-MB-231 it was 0.938.
For the compound `COc1cccc(CNc2ccc(S(=O)(=O)Nc3nc4ccccc4s3)cc2)c1O`, the relative cell viability in the assay with HCC1937 worked out at 1.01; in the assay on MDA-MB-231 it was 0.975.
Regarding `Cc1c(C(=O)NN2CCCCC2)nn(-c2ccc(Cl)cc2Cl)c1-c1ccc(Cl)cc1` [Rimonabant], the relative cell viability was 0.936 in the assay on HCC1937 and 0.817 with MDA-MB-231.
For the compound `O=c1oc2ccccc2cc1O` [3-Hydroxycoumarin], the relative cell viability in the assay with HCC1937 turned out to be 1.02; in the assay on MDA-MB-231 it was 1.05.
On to `Nc1ccc(O)c(C(=O)O)c1` [Mesalamine], for which the relative cell viability in the assay on HCC1937 was 1.17; in the assay on MDA-MB-231 it was 0.914.
As for `O=c1ccc2cc(O)c(O)cc2o1` [Esculetin], the relative cell viability in the assay with HCC1937 came to 0.673; in the assay on MDA-MB-231 it was 0.672.
On the same counts, the results for `O=C(Nc1ccc(C(O)(C(F)(F)F)C(F)(F)F)cc1)c1ccccc1Cl` are 1.05 and 1.01.
On the same counts, the results for `CC(C)Cc1ccc([C@H](C)C(=O)O)cc1` [Dexibuprofen] are 1.36 and 0.905.
